From PubChem BioAssay AID1259422 (The Scripps Research Institute Molecular Screening Center, 2018) come the findings set out here.

For orientation: inhibition means the relative decrease from the control value, in per cent.

Values joined by “and” are separate entries in the source; they are usually repeats but may differ in a detail not shown here. Identical values can stand only once. Out of some 640,000 compounds screened, about 9,300 (1.5%) were called active. This excerpt belongs to a sample that is enriched for actives. Unmarked numbers belong to inactive results. No stated cut-off is given here; in the data, active means inhibition above about 32%; inactive means the rest.

The assay can be described thus: TEAD-YAP interaction inhibition, primary screen, TEAD-YAP interaction inhibitor project, luminescence, HEK-TIYL cells (AID 1259422).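 Further: 0% = median of test compound wells and 100% = reference inhibitor wells.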 The conditions noted are these: TEAD-Gal4/YAP UAS-luciferase luminescence, at 9.12 µM, active compounds read high.
Take `Cc1ccc(Nc2c(Cc3ccccc3)c(C)c(C#N)c3nc4ccccc4n23)cc1`: the inhibition was -19.3%.

Consider `CC(C)(C)c1ccc(CSc2nc3ccc(NC(=O)c4ccccc4)cc3s2)cc1`, for which the inhibition was 2.44%. In the case of `COc1ccc(NC(=S)NNS(=O)(=O)c2ccc(NC(C)=O)cc2)cc1` it was 43.9% (active); in that of `c1ccc(Nc2nccc(Nc3ccc(N4CCOCC4)cc3)n2)cc1`, 16.2%; in that of `Cc1cc(OCc2nc(SCC(=O)N(C)C)n[nH]2)ccc1Cl`, -1.92%. In the case of `CCCNc1cc(-c2cccc(N)c2)ncn1` it was -10.6%; in that of `O=C1CCCN1CCCNc1nc(Nc2ccncn2)nc2c1ncn2-c1ccsc1`, 50.5% (active); in that of `CC(=O)c1c(C)[nH]c(C(=O)N2CCN(c3ccc(Cl)cc3)CC2)c1C`, 12.3%.

Consider `Cc1ccc(N(C(=O)c2snc(C(N)=O)c2N)C(C)C(=O)NC(C)(C)C)cc1C` (stereo unspecified), for which the inhibition was -0.01%. In the case of `CNC(=O)c1ccccc1Nc1cc(NC(=O)C2(c3ccccc3)CC2)ncc1C(F)(F)F` it was -1.5%; in that of `Cc1cccc2c1CC(=O)NC21CCN(Cc2ccc3ccccc3c2)CC1`, 7.07%. In the case of `CC1CN(C(=S)c2ccc(Br)cc2)CC(C)O1` (stereo unspecified) it was 6.13%; in that of `CCc1ccccc1N1C(=O)NC(=O)/C(=C\c2cc(C)n(-c3cccnc3)c2C)C1=O`, -3.42%. In the case of `COc1ccc(CCNc2nc(N3CCCC3CO)nc3c2ncn3-c2ccsc2)cc1` (stereo unspecified) it was 53.3% (active).

In the case of `COc1cc(C(=O)Nc2ccc(C(C)=O)cc2)c2ccccc2n1`, the inhibition is 47.1% (active). In the case of `CC(C)n1cnc2c(NCCc3ccc(O)cc3)nc(Nc3cccc(N(C)C)c3)nc21` it was -1.31%; in that of `C=CCN(CC=C)C(=O)/C=C/c1cccc([N+](=O)[O-])c1`, 7.6%; in that of `COc1ccc(C(=O)Nc2nc(C)cs2)c(OC)n1`, 89.4% (active).

On to `CC(C)[C@@H](CO)Nc1ccc2ncc(-c3ccc(C#N)cc3)n2n1`, for which the inhibition was 29.7%. Turning to `Cc1c(C(c2ccc3c(c2)OCCO3)c2c(C)n(C)n(-c3ccccc3)c2=O)c(=O)n(-c2ccccc2)n1C`, the inhibition was 1.2%. As for `O=C(c1ccc(Nc2nccc(-c3ccc4c(=O)[nH]c(C5CC5)nc4c3)n2)cc1)N1CCCC1`, the inhibition was -6.26%. As for `Cc1ccc(/C=N/NC(=O)c2cccc(F)c2)c(O)c1`, the inhibition was -36.3%.

Take `CC(=O)N1CCC(N(C(=O)C2CC2)c2ccc3c(c2)CCN3C(C)=O)CC1`: the inhibition is 46.4% (active). In the case of `COc1ccc(-c2nc3c(C#N)c(CC#N)nn3cc2C)cc1F` it was 7.27%; in that of `CC1=NN(c2ccccc2)C(=O)C1N=Nc1c(C)n[nH]c1C` (stereo unspecified), 38.6% (active). In the case of `O=C1NC(=S)S/C1=C/c1ccc(-c2ccc3c(c2)COC3=O)o1` it was -7.22%. In the case of `Cc1cc(NC(=O)CSc2nc3cc4c(cc3cc2C#N)OCCO4)no1` it was 2.38%; in that of `O=C(Nc1ccc(F)cc1)c1cc(-c2ccncc2)nc2ccccc12`, -1.35%.

For the molecule `N#Cc1ccc(C23CC4CC(CC(C4)C2)C3)nc1SCC(=O)Nc1nc2ccccc2s1`, the inhibition was 3.55%. In the case of `COc1ccc2occ(C(=O)c3ccc(N=C(C)N(C)C)cc3)c2c1` it was -23.4%. In the case of `N#CCOc1ccc2c(=O)c(Oc3ccc4ccccc4c3)coc2c1` it was 5.86%. Regarding `CCCCC(CC)CNS(=O)(=O)c1ccc2c(c1)n(C)c(=O)c(=O)n2C` (stereo unspecified), the inhibition is -13.6%. For the molecule `CCN(Cc1ccccc1)S(=O)(=O)c1ccc(F)c(C(=O)Nc2ccc(C)cc2)c1`, the inhibition is -16.5%.

With `CN(C)C(=O)c1cc(CNCCCc2ccccc2)cc(NC(=O)c2ccccn2)c1`, the inhibition is -3.43%. Take `c1ccc(CNc2nc(Nc3cccnc3)nc3c2ncn3-c2ccccc2)cc1`: the inhibition is 25.2%.

With `Cc1cnc(Nc2ccc(C(F)(F)F)cc2)nc1Nc1ccccc1`, the inhibition was 11.3%. For the molecule `COc1ccccc1-c1cc2nc(C)c(CCC(=O)Nc3ccccc3C(N)=O)c(C)n2n1`, the inhibition is 12.4%. In the case of `COc1cc2nc(/C=C/c3ccco3)oc(=O)c2cc1OC` it was 0.76%; in that of `CCOc1ccc(S(=O)(=O)Nc2ccc(Cl)cc2C)cc1`, 53% (active); in that of `CCOC(=O)c1c(-c2cccc3ccccc23)csc1NC(=O)/C=C/C(=O)O`, 33.5% (active). Turning to `CCCn1c(=N)c(C(=O)OCC)cc2c(=O)n3cc(C)ccc3nc21`, the inhibition was 1.52%.

In the case of `C/C(CC(C)C)=N\NC(=O)c1nnn(-c2nonc2N)c1-c1ccccc1`, the inhibition was -8.99%. In the case of `c1ccc(CN2CCC(Nc3nc(Nc4ccc(N5CCOCC5)cc4)c4ncn(C5CCCCC5)c4n3)CC2)cc1` it was 7.35%; in that of `O=[N+]([O-])c1ccc2c(c1)nc1ccccn12`, -11.7%. In the case of `O=C(CSc1n[nH]c(=O)[nH]c1=O)N/N=C/c1cccnc1` it was 10.8%; in that of `CC(=O)N1CCN(Cc2nc(-c3ccc(Cl)cc3)cs2)CC1`, 2.89%; in that of `COc1ccccc1-c1cnnc(N/N=C/c2cccc(OC)c2OCC(=O)O)n1`, 15%. In the case of `COc1ccc(/C=C2/SC(=O)N(CCCC(=O)Nc3ccc(C(=O)O)cc3)C2=O)cc1` it was 80.5% (active); in that of `CCOC(=O)c1c(NC(=O)C(C)Sc2nnc(CNC(=O)c3ccc(Cl)cc3Cl)n2C)sc2c1CCCC2` (stereo unspecified), 5.37%; in that of `CN(CC(=O)N1CCOCC1)c1ncnc2scc(-c3ccc(F)cc3)c12`, 2.08%. With `CC(=O)C(C)(C)OC(=O)Nc1nccs1`, the inhibition is 4.65%. In the case of `C=CCN(C)C(=O)c1c(C)nc2ccccn12` it was -6.06%; in that of `O=C(N/N=C/c1ccco1)c1cccc(F)c1`, -63.8%; in that of `CCCC(=O)NC(c1ccccc1OC)c1cc([N+](=O)[O-])c2cccnc2c1O` (stereo unspecified), 20.6%.

Turning to `CCOC(=O)C1=C(C)N=c2s/c(=C\c3ccc(N(C)C)c(Br)c3)c(=O)n2C1c1ccc(OC)c(OC)c1` (stereo unspecified), the inhibition is -28.6%. In the case of `COc1ccccc1C(=O)Nc1nc(C)cs1` it was 80.1% (active); in that of `CC(=O)Nc1ccc(N2C(=O)c3ccc4c5c(ccc(c35)C2=O)C(=O)N(c2ccc(NC(C)=O)cc2)C4=O)cc1`, 5.3%. In the case of `COc1ccc2oc(=O)c(-c3csc(NC(=O)c4ccccc4)n3)cc2c1` it was 1.86%; in that of `O=C(Nc1ccc(Oc2ccccc2)cc1)c1ccc(F)c(S(=O)(=O)N2CCc3ccccc3C2)c1`, -0.62%; in that of `Nc1nc(Nc2nccc3ccccc23)nc2c1ncn2-c1ccsc1`, 53.2% (active). On to `NC(=O)CN(c1cc(C(F)(F)F)ccc1Cl)S(=O)(=O)c1ccccc1`, for which the inhibition is -1.66%. In the case of `COc1ccc2nc(NC(=O)CN3C(=S)NC(C)(C)CC3C)sc2c1` (stereo unspecified) it was 3.44%; in that of `CCOc1ccc(NC(=O)c2ccc3c(=O)n(-c4ccc(F)cc4)c(=S)[nH]c3c2)cc1`, 4.1%. In the case of `COc1ccc(-c2nc3ncnc(Nc4ccccc4)c3[nH]2)cc1` it was 0.52%; in that of `CCCNc1cc(CC)nc2c3c(C)cc(C)nc3nn12`, -5.94%. Take `Cn1c(-c2ccc(F)cc2Cl)c(C(=O)O)c2ccccc2c1=O`: the inhibition is 5.25%. In the case of `CC(=O)c1ccc(NC(=O)/C=C/c2cccc([N+](=O)[O-])c2)cc1` it was -22.5%; in that of `O=C(c1cc(-c2cccs2)on1)N1CCCC1`, -49.2%; in that of `O=C1CCCN1CCCNc1cc(-c2cccs2)ncn1`, -13.2%. Consider `CCOC(=O)C1=C(C)N(c2ccc(C)cc2)C(=O)/C1=C\c1ccc(OC)cc1`, for which the inhibition was -0.27%. Turning to `O=C(COC(=O)c1cc2ccccc2oc1=O)c1ccc(I)cc1`, the inhibition is 3.37%. In the case of `CC(=O)Oc1c(C)cc(C)c2ccc(=O)[nH]c12` it was -7.29%; in that of `O=C(COc1ccc(Cl)cc1)Nc1ncc(Cc2ccc(F)cc2)s1`, 5.3%.

In the case of `COc1ccc2[nH]cc(CCNC(=O)C3CCN(c4nc5ccccc5n4C)CC3)c2c1`, the inhibition was 34.1% (active). With `Cn1c(-c2ccco2)nc2cc3ccccc3cc21`, the inhibition was 90.5% (active).

Regarding `CC(C)(C)c1ccc(C(=O)NNC(=O)c2ccccn2)cc1`, the inhibition was 41.6% (active). In the case of `O=C(Nc1ccc2c(c1)CN(C1CCOCC1)CC2)c1ccc(C(F)(F)F)cc1` it was 17.5%; in that of `Clc1ccc(-c2cc(NCCCn3ccnc3)ncn2)cc1`, -76.3%.

For `O=C(NCCCNc1ccc([N+](=O)[O-])cc1Cl)c1ccc(Cl)cc1`, the inhibition was 3.65%. As to `NC(=O)c1ccc(C(=O)N2CCC3(CC2)NC(=O)c2ccccc2O3)c(F)c1`, the inhibition was 9.77%. In the case of `Nc1nc(NCCCN2CCCC2=O)cc(Nc2ccccc2)n1` it was -3.84% and 0.61%. In the case of `COCCn1nnnc1CN(Cc1ccco1)CC1CCCO1` (stereo unspecified) it was -5.83%; in that of `COC(=O)c1ccc(C)c(NC(=O)Nc2cccc(Cl)c2)c1`, 7.6%. In the case of `CC1=C(C(=O)OCc2ccccc2)C(c2cccc([N+](=O)[O-])c2)C2=C(CC(c3cccs3)CC2=O)N1` (stereo unspecified) it was 58.1% (active); in that of `Cc1cccc(NC(c2cccc(F)c2)c2ccc3ccc(C)nc3c2O)n1` (stereo unspecified), 1.53%.

With `COc1ccc2c(c1)CC(C(=O)Nc1ccc(-c3ccncc3)cc1OC(C)CN(C)C)CO2` (stereo unspecified), the inhibition was -0.11%.

Consider `Cc1ccc(C)c(OCC(=O)NC(C)(C)C)c1`, for which the inhibition is 1.69%. In the case of `CCCCCCOC1OC(COC(C)=O)C(OC(C)=O)C(OC(C)=O)C1NC(C)=O` (stereo unspecified) it was 10.2%; in that of `O=C(CC(=O)N1CCc2ccccc21)C(=O)CC(=O)N1CCc2ccccc21`, 8.39%; in that of `CC1CN(CC(=O)NCc2cc(-c3ccccc3)on2)Cc2ccccc2O1` (stereo unspecified), -5.63%. In the case of `O=C(Cn1c(SCC(=O)N2CCCC2)nc2ccccc21)NC1CCCC1` it was 3.72%.
